# Assay results taken from PubChem BioAssay (EPA / NIEHS).
# Inconclusive results are not listed. Activity calls are given as the source filed them. Rule for the calls, unless noted: active = hit-call score of the fitted dose curve at least 0.9, where 1 is the maximum; inconclusive = response in the unintended direction; inactive = score below 0.9.
# How the values were obtained:
# [1] = ATG_TAL_CIS: Attagene CIS-FACTORIAL HepG2 Assay for human TAL Basal Promoter (AID 2282966; active = hit-call score of the fitted dose curve at least 0.9, where 1 is the maximum; inactive = score below 0.9;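 note: background control endpoint measuring basal TAL promoter reporter mRNA not a specific factor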); conditions: HepG2 Attagene cis-factorial TAL promoter reporter; actives raise or lower the signal
# Outline: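 Readout: reporter mRNA, fluorescence by CE. System: HepG2, transient multi-reporter transfection, endogenous TF activity. Exposure: 24 h. Analysis: bidirectional, DMSO-normalized; background control.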
# [2] = ATG_TGFb_CIS: Attagene CIS-FACTORIAL HepG2 Assay for human Transforming Growth Factor (TGF) (AID 2282967; active = hit-call score of the fitted dose curve at least 0.9, where 1 is the maximum; inactive = score below 0.9); conditions: HepG2 Attagene CIS TGFb reporter, mRNA transcription; actives raise or lower the signal
# Outline: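 Multiplexed cis-reporter HepG2 system, 24 h treatment; mRNA induction read by fluorescence after RT-PCR and CE; DMSO negative control, bidirectional curve fitting.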
# [3] = ATG_VDRE_CIS: Attagene CIS-FACTORIAL HepG2 Assay for human Vitamin D Receptor Element (VDRE) (AID 2282968; active = hit-call score of the fitted dose curve at least 0.9, where 1 is the maximum; inactive = score below 0.9); conditions: HepG2 VDRE cis-reporter transcription, actives raise or lower the signal
# Outline: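 Cell-based multiplexed reporter format in human liver HepG2 cells, 24 h post-dose. Fluorescence from capillary electrophoresis of reporter cDNA gives the signal, with DMSO as negative control and baseline.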
# [4] = target: Nuclear receptor subfamily 1 group I member 3 (Homo sapiens) (UniProt Q14994); assay: ATG_CAR_TRANS: Attagene TRANS-FACTORIAL HepG2 Assay for human Constitutive Androstane Receptor (CAR) (AID 2282969); conditions: HepG2 Attagene TRANS-FACTORIAL CAR reporter;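 note: activators raise reporter mRNA above DMSO so AC50 marks induction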
# Outline: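 HepG2 cells transiently transfected with GAL4-UAS reporter units; TRANS format reads activity of exogenous chimeric NR-Gal4 protein. After 24 h dosing, reporter mRNA quantified by RT-PCR, 6-FAM labelling and capillary electrophoresis; gain of signal fitted against DMSO.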
# [5] = target: Estrogen receptor (Homo sapiens) (UniProt P03372); assay: ATG_ERa_TRANS: Attagene TRANS-FACTORIAL HepG2 Assay for human Estrogen Receptor alpha (ERa) (AID 2282970); conditions: HepG2 Attagene TRANS ERa GAL4 reporter, mRNA
# Outline: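 Transactivation via ERa-Gal4 chimera in HepG2; 24 hour incubation; reporter mRNA detected by fluorescence RT-PCR and capillary electrophoresis.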
# [6] = target: Steroid hormone receptor ERR1 (Homo sapiens) (UniProt P11474); assay: ATG_ERRa_TRANS: Attagene TRANS-FACTORIAL HepG2 Assay for human Estrogen-Related Receptor alpha (ERRa) (AID 2282971); conditions: HepG2 Attagene TRANS reporter, ERRa transactivation
# Outline: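 HepG2 cells were transiently transfected with multiple GAL4-UAS reporter units, then dosed with compound for 24 h. Total RNA was reverse-transcribed, reporter cDNA PCR-amplified and fluorescently labelled, and fragments resolved by capillary electrophoresis; induction was compared with DMSO.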
# [7] = target: X-box-binding protein 1 (Homo sapiens) (UniProt P17861); assay: ATG_Xbp1_CIS: Attagene CIS-FACTORIAL HepG2 Assay for human X-box Binding Protein 1 (XBP1) (AID 2282972; active = hit-call score of the fitted dose curve at least 0.9, where 1 is the maximum; inactive = score below 0.9); conditions: HepG2 XBP1 cis-element reporter, Attagene multiplex; actives raise or lower the signal
# Outline: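 HepG2 cells transiently transfected with cis-regulated multiple reporter transcription units; endogenous transcription factor activity measured 24 hours after chemical dosing. Reporter mRNA quantified by RT-PCR, 6-FAM primer extension, HpaI digestion and capillary electrophoresis; bidirectional fitting versus DMSO.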
# [8] = ATG_M_19_TRANS: Attagene TRANS-FACTORIAL HepG2 Assay for M19 Transcription Factor (Internal Marker) (AID 2282974); conditions: HepG2 Attagene TRANS-FACTORIAL M19 internal marker reporter
# Outline: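 HepG2 transiently transfected with GAL4-UAS multiplex reporter constructs, exposed 24 h; reporter RNA quantified by RT-PCR, 6-FAM labeling, HpaI digestion and capillary electrophoresis; internal background marker fitted upward versus DMSO.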
# [9] = target: Glucocorticoid receptor (Homo sapiens) (UniProt P04150); assay: ATG_GR_TRANS: Attagene TRANS-FACTORIAL HepG2 Assay for human Glucocorticoid Receptor (GR) (AID 2282978); conditions: HepG2 Attagene TRANS GR reporter, mRNA transcription;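 note: activators score as hits since higher reporter transcript over DMSO is fitted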
# Outline: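 HepG2 cells transiently transfected with GAL4-UAS reporter units and exogenous GR-Gal4 chimera, dosed 24 h. Reporter mRNA by RT-PCR, FAM labeling, HpaI digest and capillary electrophoresis; gain-of-signal fit versus DMSO.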
# [10] = target: Oxysterols receptor LXR-alpha (Homo sapiens) (UniProt Q13133); assay: ATG_LXRa_TRANS: Attagene TRANS-FACTORIAL HepG2 Assay for human Liver X Receptor alpha (LXRa) (AID 2282980); conditions: HepG2 Attagene TRANS reporter, LXRa transactivation
# Outline: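 Transient HepG2 transfectants, 24 h dosing, RT-PCR/CE mRNA reporter quantitation; gain-of-signal vs DMSO.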
# [11] = target: Oxysterols receptor LXR-beta (Homo sapiens) (UniProt P55055); assay: ATG_LXRb_TRANS: Attagene TRANS-FACTORIAL HepG2 Assay for human Liver X Receptor beta (LXRb) (AID 2282981); conditions: HepG2 Attagene TRANS GAL4-LXRb reporter, mRNA
# Outline: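 Gain-of-signal mRNA reporter endpoint, DMSO as negative control. Transiently transfected HepG2 cells carrying the NR-Gal4 chimera and GAL4-UAS reporter units were treated 24 h; transcripts quantified by RT-PCR and capillary electrophoresis fluorescence.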
# [12] = target: Hepatocyte nuclear factor 4-alpha (Homo sapiens) (UniProt P41235); assay: ATG_HNF4a_TRANS: Attagene TRANS-FACTORIAL HepG2 Assay for human Hepatocyte Nuclear Factor 4 alpha (HNF4a) (AID 2282982); conditions: HepG2 HNF4a transactivation reporter, mRNA readout
# Outline: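 Gain-of-signal mRNA induction, relative to DMSO vehicle, was read after 24 h compound treatment of HepG2 cells bearing transfected GAL4-UAS reporters. Detection used RT-PCR, 6-FAM primer extension and capillary electrophoresis.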
# [13] = ATG_M_32_TRANS: Attagene TRANS-FACTORIAL HepG2 Assay for M32 Transcription Factor (Internal Marker) (AID 2282984); conditions: HepG2 Attagene TRANS M32 internal marker reporter;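 note: transcript level of a background control reporter unit measured by RT-PCR and capillary electrophoresis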
# Outline: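 Capillary electrophoresis of 6-FAM-labelled reporter fragments gives the signal; data fitted for gain over DMSO negative control. Source: HepG2 cells bearing transient multiple reporter transcription units, 24 h exposure.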
# [14] = target: Transcriptional activator Myb (Homo sapiens) (UniProt P10242); assay: ATG_Myb_CIS: Attagene CIS-FACTORIAL HepG2 Assay for human Myeloblastosis (Myb) Proto-Oncogene Transcription Factor (AID 2282986; active = hit-call score of the fitted dose curve at least 0.9, where 1 is the maximum; inactive = score below 0.9); conditions: HepG2 Attagene CIS-FACTORIAL Myb reporter transcription; actives raise or lower the signal
# Outline: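 Transiently transfected HepG2 cells carrying a multiplexed cis-promoter reporter set report endogenous Myb activity after 24 h compound exposure. Reporter mRNA is read by RT-PCR with capillary electrophoresis of fluorescent products, fitted bidirectionally against DMSO.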
# [15] = target: Nuclear respiratory factor 1 (Homo sapiens) (UniProt Q16656); assay: ATG_NRF1_CIS: Attagene CIS-FACTORIAL HepG2 Assay for human Nuclear Respiratory Factor 1 (NRF1) Orphan Gene (AID 2282987; active = hit-call score of the fitted dose curve at least 0.9, where 1 is the maximum; inactive = score below 0.9); conditions: HepG2 NRF1 cis-element reporter, Attagene multiplex; actives raise or lower the signal
# Outline: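 HepG2 cells transiently transfected with multiple cis-regulated reporter units, exposed 24 h. Reporter mRNAs measured by RT-PCR, fluorescent labelling, HpaI digestion and capillary electrophoresis; bidirectional fitting against DMSO.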
# [16] = target: Estrogen-related receptor gamma (Homo sapiens) (UniProt P62508); assay: ATG_ERRg_TRANS: Attagene TRANS-FACTORIAL HepG2 Assay for human Estrogen-Related Receptor gamma (ERRg) (AID 2282977); conditions: HepG2 Attagene TRANS reporter, ERRg transactivation;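 note: hits increase reporter signal over DMSO so potencies reflect activators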
# Outline: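 HepG2 cells transiently transfected with multiplexed GAL4-UAS reporter units and chimeric NR-Gal4 constructs were exposed to test chemicals for 24 h. Reporter mRNA was measured by RT-PCR, 6-FAM primer extension, HpaI digestion and capillary electrophoresis; gain-of-signal versus DMSO.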
# [17] = target: Bile acid receptor (Homo sapiens) (UniProt Q96RI1); assay: ATG_FXR_TRANS: Attagene TRANS-FACTORIAL HepG2 Assay for Farnesoid X Receptor (FXR) (AID 2282979); conditions: HepG2 Attagene TRANS FXR-GAL4 reporter transcription;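 note: hits raise reporter mRNA above DMSO so AC50 marks FXR activation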
# Outline: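 Chimeric FXR-GAL4 activity in transiently transfected human HepG2 liver cells is scored as induction of reporter mRNA after 24 h of dosing. Detection uses RT-PCR with fluorescent labelling and capillary electrophoresis, with DMSO serving as baseline.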
# [18] = target: Nuclear receptor subfamily 4 group A member 2 (Homo sapiens) (UniProt P43354); assay: ATG_NURR1_TRANS: Attagene TRANS-FACTORIAL HepG2 Assay for human Nuclear Receptor Related Protein 1 (NURR1) (AID 2282985); conditions: HepG2 Attagene TRANS reporter, mRNA readout
# Outline: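 HepG2 / transient MRTU transfection / 24 h compound exposure / RT-PCR + CE fluorescence of reporter mRNA / gain-of-signal vs DMSO.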
# [19] = ATG_M_06_TRANS: Attagene TRANS-FACTORIAL HepG2 Assay for M06 Transcription Factor (Internal Marker) (AID 2282983); conditions: HepG2 Attagene TRANS M06 internal marker reporter
# Outline: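 Measured by capillary electrophoresis of fluorescently labelled RT-PCR products, this endpoint reflects reporter mRNA in HepG2 cells harbouring exogenous NR-GAL4 reporter constructs after 24 h exposure, with DMSO as baseline.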
# [20] = ATG_GAL4_TRANS: Attagene TRANS-FACTORIAL HepG2 Assay for GAL4 (Internal Marker) (AID 2282976); conditions: HepG2 Attagene TRANS GAL4 internal marker reporter
# Outline: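 Fluorescence from capillary electrophoresis of labelled RT-PCR products quantifies reporter mRNA induction after 24 h dosing of HepG2 cells carrying transfected GAL4-UAS reporter transcription units. Vehicle DMSO serves as baseline.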
# Hepatocyte nuclear factor 4-alpha (Homo sapiens), sequence (P41235 whole entry, looked up, the tested form may be a part): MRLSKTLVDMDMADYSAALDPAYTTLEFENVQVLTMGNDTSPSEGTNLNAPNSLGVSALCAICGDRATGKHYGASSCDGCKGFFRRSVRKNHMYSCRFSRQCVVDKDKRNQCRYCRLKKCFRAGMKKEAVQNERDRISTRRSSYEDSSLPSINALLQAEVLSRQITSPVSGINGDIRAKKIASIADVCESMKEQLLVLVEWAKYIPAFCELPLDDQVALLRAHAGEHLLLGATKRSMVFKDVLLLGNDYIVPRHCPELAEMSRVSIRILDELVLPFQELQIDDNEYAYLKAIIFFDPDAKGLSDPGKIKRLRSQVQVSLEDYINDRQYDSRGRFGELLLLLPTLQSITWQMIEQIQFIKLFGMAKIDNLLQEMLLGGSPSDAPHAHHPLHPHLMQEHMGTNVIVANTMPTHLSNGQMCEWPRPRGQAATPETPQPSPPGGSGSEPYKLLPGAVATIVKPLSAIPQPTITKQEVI
# Nuclear receptor subfamily 4 group A member 2 (Homo sapiens), sequence (P43354 whole entry, looked up): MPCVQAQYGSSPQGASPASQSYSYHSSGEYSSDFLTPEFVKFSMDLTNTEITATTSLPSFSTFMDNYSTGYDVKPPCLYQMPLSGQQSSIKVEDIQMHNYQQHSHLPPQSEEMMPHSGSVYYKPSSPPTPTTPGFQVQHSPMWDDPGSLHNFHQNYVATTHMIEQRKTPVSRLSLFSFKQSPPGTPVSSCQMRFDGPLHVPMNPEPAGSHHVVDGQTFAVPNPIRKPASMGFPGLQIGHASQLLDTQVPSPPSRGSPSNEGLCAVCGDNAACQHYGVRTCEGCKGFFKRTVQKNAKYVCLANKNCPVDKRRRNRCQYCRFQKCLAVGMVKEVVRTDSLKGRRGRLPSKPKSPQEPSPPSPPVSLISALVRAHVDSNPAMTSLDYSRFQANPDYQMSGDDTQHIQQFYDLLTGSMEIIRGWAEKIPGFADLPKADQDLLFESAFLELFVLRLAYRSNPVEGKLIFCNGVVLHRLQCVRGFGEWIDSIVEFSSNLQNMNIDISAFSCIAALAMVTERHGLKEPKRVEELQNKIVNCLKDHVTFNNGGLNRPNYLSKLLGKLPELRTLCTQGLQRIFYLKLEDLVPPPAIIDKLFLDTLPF
# Steroid hormone receptor ERR1 (Homo sapiens), sequence (P11474 whole entry, looked up, the tested form may be a part): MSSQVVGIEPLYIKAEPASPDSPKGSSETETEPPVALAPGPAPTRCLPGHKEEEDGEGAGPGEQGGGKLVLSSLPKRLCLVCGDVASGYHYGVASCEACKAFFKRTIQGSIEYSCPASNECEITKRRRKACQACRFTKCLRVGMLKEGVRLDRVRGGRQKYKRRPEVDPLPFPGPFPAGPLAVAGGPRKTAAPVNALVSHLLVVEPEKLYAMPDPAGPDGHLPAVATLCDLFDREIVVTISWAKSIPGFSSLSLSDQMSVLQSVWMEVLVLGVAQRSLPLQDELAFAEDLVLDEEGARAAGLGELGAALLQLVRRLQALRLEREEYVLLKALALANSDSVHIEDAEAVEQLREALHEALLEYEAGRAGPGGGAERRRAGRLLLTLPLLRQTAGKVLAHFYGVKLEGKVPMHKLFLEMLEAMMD
# Nuclear respiratory factor 1 (Homo sapiens), sequence (Q16656 whole entry, looked up): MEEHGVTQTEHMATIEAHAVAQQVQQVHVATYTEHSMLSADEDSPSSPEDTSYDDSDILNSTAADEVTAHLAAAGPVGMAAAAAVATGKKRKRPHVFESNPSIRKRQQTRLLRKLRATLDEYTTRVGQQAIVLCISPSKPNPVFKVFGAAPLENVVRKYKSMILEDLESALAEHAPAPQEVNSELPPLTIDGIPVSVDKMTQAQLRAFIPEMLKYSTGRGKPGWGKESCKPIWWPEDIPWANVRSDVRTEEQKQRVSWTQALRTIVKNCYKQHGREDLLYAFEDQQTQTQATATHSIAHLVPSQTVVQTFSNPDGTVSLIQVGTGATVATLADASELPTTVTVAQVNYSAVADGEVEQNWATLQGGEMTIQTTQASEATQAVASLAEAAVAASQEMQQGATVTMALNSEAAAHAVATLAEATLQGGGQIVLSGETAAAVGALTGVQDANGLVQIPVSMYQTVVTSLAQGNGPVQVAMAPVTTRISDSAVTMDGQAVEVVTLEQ
# X-box-binding protein 1 (Homo sapiens), sequence (P17861 whole entry, looked up): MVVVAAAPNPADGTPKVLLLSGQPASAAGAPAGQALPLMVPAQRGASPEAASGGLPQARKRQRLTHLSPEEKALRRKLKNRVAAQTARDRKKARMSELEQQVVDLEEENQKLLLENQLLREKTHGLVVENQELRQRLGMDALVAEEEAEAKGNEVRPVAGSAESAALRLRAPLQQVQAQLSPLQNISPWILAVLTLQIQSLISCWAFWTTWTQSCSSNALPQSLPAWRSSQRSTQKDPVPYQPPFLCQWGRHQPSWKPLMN
# Oxysterols receptor LXR-beta (Homo sapiens), sequence (P55055 whole entry, looked up, the tested form may be a part): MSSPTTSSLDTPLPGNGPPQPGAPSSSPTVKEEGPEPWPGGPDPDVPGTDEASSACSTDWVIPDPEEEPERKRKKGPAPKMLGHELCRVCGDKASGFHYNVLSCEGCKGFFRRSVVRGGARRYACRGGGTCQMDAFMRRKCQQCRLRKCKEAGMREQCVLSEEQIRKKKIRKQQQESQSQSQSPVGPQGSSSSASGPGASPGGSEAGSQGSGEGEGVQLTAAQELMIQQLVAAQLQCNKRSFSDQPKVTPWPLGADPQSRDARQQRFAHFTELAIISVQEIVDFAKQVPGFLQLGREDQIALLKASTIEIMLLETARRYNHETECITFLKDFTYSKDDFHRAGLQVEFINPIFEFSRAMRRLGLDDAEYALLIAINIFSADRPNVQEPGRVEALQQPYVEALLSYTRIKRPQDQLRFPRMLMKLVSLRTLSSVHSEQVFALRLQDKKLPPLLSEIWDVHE
# Estrogen receptor (Homo sapiens), sequence (P03372 whole entry, looked up, the tested form may be a part): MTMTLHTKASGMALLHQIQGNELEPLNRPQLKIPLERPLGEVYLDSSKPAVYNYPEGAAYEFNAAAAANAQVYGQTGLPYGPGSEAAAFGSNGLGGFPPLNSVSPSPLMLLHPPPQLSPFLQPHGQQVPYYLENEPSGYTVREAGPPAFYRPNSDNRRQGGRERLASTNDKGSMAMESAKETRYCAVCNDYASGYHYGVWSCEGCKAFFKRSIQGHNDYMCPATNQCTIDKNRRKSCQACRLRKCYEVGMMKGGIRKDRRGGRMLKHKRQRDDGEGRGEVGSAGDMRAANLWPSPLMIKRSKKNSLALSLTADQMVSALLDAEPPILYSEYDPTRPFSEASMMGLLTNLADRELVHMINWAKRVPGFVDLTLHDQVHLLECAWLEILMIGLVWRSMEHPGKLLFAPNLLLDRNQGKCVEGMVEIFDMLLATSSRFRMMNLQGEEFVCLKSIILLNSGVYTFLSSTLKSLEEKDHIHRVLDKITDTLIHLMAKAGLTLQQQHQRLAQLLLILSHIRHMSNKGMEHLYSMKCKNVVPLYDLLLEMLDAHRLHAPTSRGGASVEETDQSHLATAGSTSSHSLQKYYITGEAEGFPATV
# Transcriptional activator Myb (Homo sapiens), sequence (P10242 whole entry, looked up): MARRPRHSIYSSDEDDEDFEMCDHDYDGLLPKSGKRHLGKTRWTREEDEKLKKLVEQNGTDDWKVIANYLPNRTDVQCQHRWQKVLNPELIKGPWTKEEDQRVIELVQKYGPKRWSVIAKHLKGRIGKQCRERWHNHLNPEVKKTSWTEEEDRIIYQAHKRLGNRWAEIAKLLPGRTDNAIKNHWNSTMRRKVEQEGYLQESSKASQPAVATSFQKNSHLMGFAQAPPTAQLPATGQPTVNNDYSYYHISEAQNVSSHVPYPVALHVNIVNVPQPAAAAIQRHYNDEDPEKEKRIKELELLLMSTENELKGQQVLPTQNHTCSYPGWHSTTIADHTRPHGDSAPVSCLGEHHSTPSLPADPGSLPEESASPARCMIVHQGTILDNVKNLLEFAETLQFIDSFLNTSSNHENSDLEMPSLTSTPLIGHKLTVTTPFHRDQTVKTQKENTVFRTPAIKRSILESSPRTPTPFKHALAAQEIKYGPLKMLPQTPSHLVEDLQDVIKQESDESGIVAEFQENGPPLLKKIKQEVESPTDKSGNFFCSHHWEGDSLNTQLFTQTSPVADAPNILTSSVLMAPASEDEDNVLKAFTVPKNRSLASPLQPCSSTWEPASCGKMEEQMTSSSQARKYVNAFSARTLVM
# Estrogen-related receptor gamma (Homo sapiens), sequence (P62508 whole entry, looked up, the tested form may be a part): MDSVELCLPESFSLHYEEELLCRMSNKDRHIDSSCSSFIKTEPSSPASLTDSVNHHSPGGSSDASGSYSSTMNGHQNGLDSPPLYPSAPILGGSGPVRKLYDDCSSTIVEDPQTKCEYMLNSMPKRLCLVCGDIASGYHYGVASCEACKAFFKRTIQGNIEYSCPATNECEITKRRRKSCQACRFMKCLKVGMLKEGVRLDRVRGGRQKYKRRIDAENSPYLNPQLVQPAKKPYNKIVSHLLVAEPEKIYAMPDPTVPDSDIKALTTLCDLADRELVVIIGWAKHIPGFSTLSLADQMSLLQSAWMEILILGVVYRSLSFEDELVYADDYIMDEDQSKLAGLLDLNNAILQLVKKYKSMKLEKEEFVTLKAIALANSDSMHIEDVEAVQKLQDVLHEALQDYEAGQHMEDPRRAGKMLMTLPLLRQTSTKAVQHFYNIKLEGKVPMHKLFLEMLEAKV
# Oxysterols receptor LXR-alpha (Homo sapiens), sequence (Q13133 whole entry, looked up): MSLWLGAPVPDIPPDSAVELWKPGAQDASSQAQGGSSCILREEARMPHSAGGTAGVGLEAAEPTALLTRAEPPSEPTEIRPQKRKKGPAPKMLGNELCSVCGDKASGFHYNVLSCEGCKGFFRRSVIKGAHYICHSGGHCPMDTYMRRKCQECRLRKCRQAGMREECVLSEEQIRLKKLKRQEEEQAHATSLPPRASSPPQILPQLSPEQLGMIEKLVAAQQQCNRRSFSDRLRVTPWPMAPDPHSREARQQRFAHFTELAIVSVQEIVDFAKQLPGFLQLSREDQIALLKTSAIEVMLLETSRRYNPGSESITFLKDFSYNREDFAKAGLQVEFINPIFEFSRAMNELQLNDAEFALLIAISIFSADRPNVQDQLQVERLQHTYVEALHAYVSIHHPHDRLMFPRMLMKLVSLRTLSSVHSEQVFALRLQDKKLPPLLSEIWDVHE
compound,measurement,setting,value
CC=CC(=O)N(CC)c1ccccc1C,outcome,[1],inactive
same,outcome,[2],inactive
same,AC50,[3],15.5 µM (active)
same,outcome,[4],inactive
same,outcome,[5],inactive
same,outcome,[6],inactive
same,outcome,[7],inactive
same,outcome,[8],inactive
same,outcome,[9],inactive
same,outcome,[10],inactive
same,outcome,[11],inactive
same,outcome,[12],inactive
same,outcome,[13],inactive
same,outcome,[14],inactive
same,outcome,[15],inactive
CC(C)(C)C(=O)C=Cc1ccc(Cl)cc1,AC50,[1],100 µM (active)
same,outcome,[2],inactive
same,AC50,[3],26.3 µM (active)
same,AC50,[4],24.8 µM (active)
same,AC50,[5],26.1 µM (active)
same,outcome,[6],inactive
same,AC50,[7],66.4 µM (active)
same,outcome,[8],inactive
same,outcome,[16],inactive
same,outcome,[17],inactive
same,AC50,[10],26.1 µM (active)
same,outcome,[11],inactive
same,outcome,[13],inactive
same,outcome,[18],inactive
same,outcome,[14],inactive
same,outcome,[15],inactive
CC(C)C1=CC2=CC[C@@H]3[C@](C)(CCC[C@@]3(C)C(=O)O)[C@H]2CC1,AC50,[1],52.1 µM (active)
same,AC50,[2],0.551 µM (active)
same,AC50,[3],4.54 µM (active)
same,outcome,[4],inactive
same,AC50,[5],31.9 µM (active)
same,outcome,[6],inactive
same,outcome,[7],inactive
same,outcome,[12],inactive
same,outcome,[19],inactive
same,AC50,[18],111 µM (active)
O=CN1CCCCC1,outcome,[1],inactive
same,outcome,[2],inactive
same,outcome,[3],inactive
same,outcome,[4],inactive
same,outcome,[5],inactive
same,outcome,[7],inactive
same,outcome,[8],inactive
same,outcome,[20],inactive
same,outcome,[13],inactive
same,outcome,[18],inactive
same,outcome,[14],inactive
same,outcome,[15],inactive
O=C(O)CCCC[C@@H]1SC[C@@H]2NC(=O)N[C@@H]21,outcome,[1],inactive
same,outcome,[2],inactive
same,outcome,[3],inactive
same,outcome,[4],inactive
same,outcome,[5],inactive
same,outcome,[6],inactive
same,outcome,[7],inactive
same,outcome,[8],inactive
same,outcome,[16],inactive
same,outcome,[9],inactive
same,outcome,[10],inactive
same,outcome,[11],inactive
same,outcome,[13],inactive
same,outcome,[15],inactive
CCCCCCCCCCCCCOP(=O)(O)O,outcome,[1],inactive
same,outcome,[2],inactive
same,outcome,[3],inactive
same,outcome,[4],inactive
same,outcome,[5],inactive
same,outcome,[7],inactive
same,outcome,[8],inactive
same,outcome,[11],inactive
same,outcome,[14],inactive
same,outcome,[15],inactive
FC(F)(F)C(=NOCC1OCCO1)c1ccc(Cl)cc1,outcome,[1],inactive
same,outcome,[2],inactive
same,outcome,[3],inactive
same,outcome,[4],inactive
same,outcome,[5],inactive
same,outcome,[7],inactive
same,outcome,[8],inactive
same,outcome,[19],inactive
same,outcome,[13],inactive
same,AC50,[18],100 µM (active)
same,outcome,[14],inactive
same,outcome,[15],inactive
CCOC(=O)N1CCC(=C2c3ccc(Cl)cc3CCc3cccnc32)CC1,AC50,[1],8.84 µM (active)
same,outcome,[2],inactive
same,AC50,[3],1.37 µM (active)
same,outcome,[4],inactive
same,outcome,[5],inactive
same,outcome,[6],inactive
same,outcome,[7],inactive
same,outcome,[8],inactive
same,outcome,[20],inactive
same,outcome,[17],inactive
same,outcome,[13],inactive
same,AC50,[18],15.6 µM (active)
same,outcome,[14],inactive
same,outcome,[15],inactive
O=C1CCCCCN1SSN1CCCCCC1=O,outcome,[1],inactive
same,outcome,[2],inactive
same,outcome,[3],inactive
same,outcome,[4],inactive
same,outcome,[5],inactive
same,AC50,[7],187 µM (active)
same,outcome,[20],inactive
same,outcome,[16],inactive
same,outcome,[17],inactive
same,outcome,[11],inactive
same,outcome,[12],inactive
same,outcome,[19],inactive
same,outcome,[13],inactive
same,outcome,[15],inactive
C=C(C)[C@@H]1CCC2=CCC[C@@H](C)[C@]2(C)C1,outcome,[1],inactive
same,outcome,[2],inactive
same,outcome,[3],inactive
same,outcome,[4],inactive
same,AC50,[5],9.59 µM (active)
same,outcome,[6],inactive
same,outcome,[7],inactive
same,outcome,[8],inactive
same,outcome,[9],inactive
same,outcome,[11],inactive
same,outcome,[19],inactive
same,outcome,[13],inactive
same,outcome,[18],inactive
same,outcome,[14],inactive
same,outcome,[15],inactive
